High-throughput results: PubChem, National Center for Advancing Translational Sciences (NCATS)
NS1 function inh = qHTS Assay for Inhibitors of Influenza NS1 Protein Function. Potency, µM (doses to about 46.1 µM). 270,000 compounds, 0.4% hits. AID 2326, 2010; further: actives are rising curves; nearly all actives have a fitted effect of over 50% in size
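In this qHTS, NS1 from influenza A is expressed in budding yeast, where it slows growth. Cells are switched from glucose to 2% galactose medium (pH 6.0, -URA), treated with compound, and growth recovery is read at OD600.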
Pf growth 48h = Primary qHTS for delayed death inhibitors of the malarial parasite plastid, 48 hour incubation. 310,000 compounds, 5.9% hits. Potency, µM (series often up to 28.7 µM), usual class: inhibitors. P. falciparum luciferase growth in erythrocytes, 48 h. AID 504832, 2011; active means well fitted inhibition curve with a large enough effect; inconclusive means small, poorly fitted or top-dose-only effect, or another doubt; inactive means no such curve, though single readings can be large or run the other way
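Parasite viability was followed by luminescence of a genomically integrated firefly luciferase. Cultures held 0.1% parasitemia at 2% hematocrit (final), incubated under 5% CO2 at 37 C.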
SARS PLP yeast = qHTS of Yeast-based Assay for SARS-CoV PLP; S. cerevisiae expressing SARS-CoV PLpro, growth rescue; Potency, µM (titrated, usually from 32.9 µM), actives largely listed as activators; 330,000 compounds, 0.19% hits; further: nearly all actives have a fitted effect of over 55% in size
Pf growth 96h = Primary qHTS for delayed death inhibitors of the malarial parasite plastid, 96 hour incubation | AID 504834, 2011 | 320,000 compounds, 6.9% hits | P. falciparum luciferase reporter growth, 96 h | Potency, µM (doses to about 28.7 µM), hits mostly inhibitors; active means well fitted inhibition curve with a large enough effect; inconclusive means small, poorly fitted or top-dose-only effect, or another doubt; inactive means no such curve, though single readings can be large or run the other way
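Cell-based qHTS: luciferase-tagged P. falciparum in erythrocytes (2% hematocrit, 0.05% parasitemia final) incubated with compounds for 96 hours, 37 C, 5% CO2; luciferase detection reagent then added and luminescence measured.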
CHX counter = Cycloheximide Counterscreen for Small Molecule Inhibitors of Shiga Toxin | cell reporter, cycloheximide protein synthesis inhibition counterscreen | max response, % | 300,000 compounds, 12% hits; in the data active means max response mostly above about 13%, no sharp cut-off; inactive means mostly below about 14%; further: read at 38.3 µM for the half of the compounds with a filed dose
Shiga inhibitor = A qHTS for Small Molecule Inhibitors of Shiga Toxin | 290,000 compounds, 9.2% hits | Vero cells, Shiga toxin protein synthesis inhibition reporter | inhibition, % at 38.7 µM; in the data active means inhibition mostly above about 28%, no sharp cut-off; inactive means mostly below about 43%
A number is an active result; i = inactive; ? = inconclusive; nt = no result shown; + = active, no number; [ ] = another dose, or the depositor's remark. A selection: hits, their analogues and other compounds. The true share with any hit is near 21%. Unless noted, the call rests on the fitted dose curve.

SMILES | NS1 function inh | Pf growth 48h | SARS PLP yeast | Pf growth 96h | CHX counter | Shiga inhibitor
CC(C)=CCC[C@](C)(O)C1CC[C@]2(C)[C@@H]1CC[C@@H]1[C@@]3(C)CCC(=O)C(C)(C)[C@@H]3CC[C@]12C (stereo partly drawn) | nt | nt | nt | nt | i | i
O=C1N=C(N2CCOCC2)S/C1=C/c1cccs1 | i | i | i | 12µM | 25 | i
Cc1cccc(NC(=S)N/N=C2\CC(C)(C)Oc3ccc(O)cc32)c1 | i | ? | ? | ? | i | i
CCN(CC)CCCN(Cc1cc2cc3c(cc2[nH]c1=O)OCCO3)C(=O)Nc1ccc(F)cc1 | i | ? | i | ? | 14 | 78
CCCC[n+]1c(C)sc2cc(OC)ccc21 | i | i | i | i | i | i
COc1ccc(CCNC(=O)c2c(O)c3c([nH]c2=O)CCCC3)cc1 | i | i | i | nt | i | i
CCOC(OCC)P(=O)(c1ccccc1)c1ccccc1 | i | i | i | 12µM | i | i
O=C(CS(=O)(=O)Cc1ccccc1)Nc1ccc2c(c1)OCO2 | nt | i | i | ? | i | i
O=C1CCc2cc(S(=O)(=O)N3CCCC3C(=O)NC3CCCCCCC3)ccc2N1 (stereo not drawn) | i | nt | i | ? | i | i
NNC(=O)c1ccccc1OCc1ccccc1 | i | i | i | ? | 16.8 | 38.5
Cc1onc(-c2ccccc2)c1-c1csc(N/N=C/c2ccccc2Cl)n1 | i | i | i | i | i | i
C[C@H](NC(=O)c1ccccc1Cl)C(=O)OC(C(=O)Nc1cc(C(F)(F)F)ccc1Cl)c1ccccc1 (stereo partly drawn) | i | nt | i | 8.28µM | i | i
COc1ccc(/C=N/NC(=O)c2sccc2OCc2ccc(F)cc2)cc1OC | i | ? | i | 11.7µM | i | i
COc1ccc(CCN(Cc2ccccn2)C(=S)Nc2ccccc2F)cc1OC | nt | i | i | i | i | i
O=C(Nc1ccc2c(c1)OCO2)c1cccc(Cl)c1 | i | i | i | ? | 49 | 107
CCOc1cccc(CN2CCN(CCCc3ccccc3)C(CCO)C2)c1O (stereo not drawn) | i | ? | i | ? | i | i
COc1ccc(S(N)(=O)=O)cc1C(=O)OCCCOc1ccc(F)cc1 | i | i[0.00184 µM] | i | i | i | i
COC(=O)C1=C(c2ccc(OC)c(OC)c2)C[C@@H]2CC[C@H]1N2C(=O)NCCOc1ccccc1Cl | nt | ? | i | ? | nt | nt
COc1ccc(CNC(=O)C2CCN(c3nn4c(=O)cc(C)nc4s3)CC2)cc1 | i | i | ? | ? | i | i
Cc1ccc(-c2nc(CN(C)C(C3CC3)C3CC3)c(C)o2)cc1 | i | i | i | i | i | i
CCOC(=O)C(NC(=O)c1ccccc1)=C1CCCCC1 | i | ? | i | ? | i | i
CN1CC[C@]23c4ccccc4N[C@H]1[C@]21CCN(C)[C@H]3Nc2ccccc21 | nt | i | nt | i | nt | nt
COc1ccc(-c2nnn(CC(=O)c3ccc4c(c3)OCCO4)n2)cc1OC | i | i | i | i | 16 | i
Cc1cc(C)c2c(=O)n(-c3ccccc3)[nH]c2n1 | i | i | i | nt | 50.7 | 88.4
N/C(CS(=O)(=O)c1ccccn1)=N\OC(=O)c1ccccc1Cl | i | i | i | i | 40 | 57
SMILES | NS1 function inh | Pf growth 48h | SARS PLP yeast | Pf growth 96h | CHX counter | Shiga inhibitor
O=C(N/N=C/c1ccncc1)C1C2CCCCCCC21 (stereo not drawn) | i | ? | i | ? | i | i
COc1ccccc1NC(=O)COC(=O)c1ccc2ccccc2n1 | nt | nt | i | nt | nt | nt
CCN(CC)C(=O)COc1ccc(-c2ccccc2)cc1 | i | nt | i | i | 31 | i
S=c1[nH]cc(-c2ccc(Cl)cc2)n1Cc1ccccc1 | i | i | i | i | 14.0 | i
CC(C)(C)N=Cc1c(O)ccc2oc3c(c12)CCCC3 | i | i[0.00184 µM] | i | i | i | i
Cc1ccc(C(=O)O/N=C/c2ccc(N(C)C)cc2)cc1 | i | i | i | i | i | i
Cc1ccc(C)c(C(=O)CN2Cc3ccccc3C2=O)c1 | i | i | i | i | 22.1 | 65.1
COc1cc(/C=N/NC(=O)C(=O)N2CCCCCC2)ccc1O | i | ? | i | i | i | i
COc1ccc2cc(CCNS(=O)(=O)c3c(C)cc(C)cc3C)c(=O)[nH]c2c1 | i | i | i | i | i | i
O=C1/C(=C/c2ccccc2[N+](=O)[O-])COc2ccccc21 | i | ? | i | ? | 76 | 155
C=C(C)COc1ccc2c(C)c(C)c(=O)oc2c1OCC(=C)C | i | 11.7µM | i | i | i | i
CN(C(=O)c1cccc(N2C(=O)C3C4C=CC(C4)C3C2=O)c1)C1CCCCC1 (stereo not drawn) | i | i | i | i | i | i
COc1ccc(Cl)cc1NC(=O)Cn1c(=O)n2nc(C)nc2c2ccccc21 | i | nt | i | ? | i | i
COc1ccc(C(C)C)cc1S(=O)(=O)NC1CCCC1 | i | ? | i | i | i | i
Cc1cccc(OCCCC(=O)NCCc2ccccc2)c1 | i | i | i | i | i | i
CNC(=O)NC(=O)C(C)OC(=O)c1c2c(nc3ccccc13)/C(=C/c1cccs1)CC2 (stereo not drawn) | ? | i | i | i | 32 | 23
O=C(Nc1ccccc1C(=O)N1CCOCC1)c1ccco1 | i | i | i | ? | i | i
CCN(CC)c1cc(C)c2cc(NC(=O)c3ccc(Br)o3)ccc2n1 | i | 12µM | i | i | i | i
S=C(NCCSCc1ccc(Cl)cc1)Nc1ccccc1 | i | ? | i | ? | i | i
COc1cc(NCC(=O)Nc2cccc(S(=O)(=O)N3CCCCC3)c2)cc(OC)c1OC | nt | 1.9µM | i | ? | nt | nt
COc1ccc2nc(NC(=O)c3cccnc3SC)sc2c1 | i | i | i | i | 61.3 | 35.4
Cn1c(-n2c(CCN3C(=O)c4ccccc4C3=O)nc3ccccc3c2=O)nc2ccccc21 | ? | nt | i | i | i | i
COCCN(CCOC)S(=O)(=O)c1ccc(C(=O)Nc2sc3c(c2C(N)=O)CCCCC3)cc1 | i | i | i | i | 32.7 | 63.5
COc1cccc(/C=N/NC(=O)c2cc3c(OC)ccc(OC)c3[nH]2)c1O | i | nt | i | ? | i | i
C=CCOC(=O)/C(=C\c1ccccc1)NC(=O)c1ccc(C)cc1 | i | i | i | i | 36 | 100
SMILES | NS1 function inh | Pf growth 48h | SARS PLP yeast | Pf growth 96h | CHX counter | Shiga inhibitor
C=C(C)COc1ccc2c(C)c(CC(=O)OC)c(=O)oc2c1C | i | ? | i | i | 47.1 | +
CC(=O)c1ccc(NC(=O)c2onc(C)c2Cl)cc1 | i | i | i | i | 39.3 | 95.6
CC(C)C(=O)NC(Nc1ccccc1F)C(Cl)(Cl)Cl (stereo not drawn) | i | i | i | i | i | i
N#CCCn1c(C2CCCCC2)nc2ccccc21 | i | i | i | i | i | i
CCCN1CCC(=O)N([C@H](CSc2ccc(OC)cc2)Cc2ccccc2)CC1 | i | 10.4µM | i | 2.94µM | i | i
COc1ccccc1-c1ccc(NC2CCCCC2)nn1 | i | i | i | i | 31 | 72
CC1(C)Cc2c(cnn2-c2ccccc2)C(NC(=O)c2ccoc2)C1 (stereo not drawn) | i | 10µM | i | ? | i | i
CCOC(=O)c1cccc(NC(=O)c2ccccc2C)c1 | nt | i | i | i | i | i
